Screening results: PubChem BioAssay, National Center for Advancing Translational Sciences (NCATS)
In the library only some 10% were active in any assay of this set; here they are far more common.
ALDH1A1 inh – inhibitors of human aldehyde dehydrogenase 1A1; Purified ALDH1A1, NADH fluorescence, propionaldehyde substrate; Potency, µM (titrated, usually from 75.3 µM), for inactives: top-dose activity, negative = inhibition, usual class: inhibitors; 220,000 tested, 7.3% active; AID 1030;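 also: potency is read from the fitted curve at half-maximal effect; plate controls were no enzyme wells and a reference inhibitor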
Luc counter – Kinase-Glo luciferase inhibition (counter-screen); 200,000 tested, 0.28% active; Q27757; Potency, µM (doses to about 38.3 µM), for the others: top-dose activity change, negative = inhibition, actives largely listed as inhibitors; AID 1379; Kinase-Glo luciferase, ATP luminescence, 8 min; active = well fitted inhibition curve with a large enough effect; inconclusive = small, poorly fitted or top-dose-only effect; also: potency is read from the fitted curve at half-maximal effect; nearly all actives have a fitted effect of over 60% in size
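Recombinant Kinase-Glo luciferase, 10 uM ATP (linear range), luciferin; imidazole pH 7.2 / KCl / MgCl2 / Tween / BSA buffer; 8 min RT; luminescence.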
LMNA splice mod – changes lamin A minigene splicing in HeLa cells | 200,000 tested, 0.01% active | HeLa LMNA splicing GFP/RFP minigene ratio, 48 h | Potency, µM (top dose mostly 46.1 µM), for inactives: top-dose ratio change, negative = inhibition, actives largely listed as inhibitors; active = well fitted inhibition curve with a large enough effect in the signal ratio, with a control signal flat, not every such curve was filed as active; inconclusive = small, poorly fitted or top-dose-only effect, or effect the other way, or a change in a side signal; the % refers to the signal ratio; also: potency is read from the fitted curve at half-maximal effect
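Read-out is the ratio of GFP to DsRed2 object intensity, acquired by 488 nm laser-scanning cytometry on HeLa lamin A-EGFP minigene reporter cells. Compound incubation 48 hrs at 37 °C in Opti-MEM with 2% FBS; DMSO 0.5% final.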
PNC assembly inh – inhibitors of perinucleolar compartment assembly. 140,000 tested, 3.1% active. PC3M PTB-GFP, PNC prevalence imaging, 16 h; hits give low values. activity change (PNC), negative = inhibition, % at 10 µM. AID 2417;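 active = readout at or below -70, meaning at least 70% loss of cells showing the perinucleolar compartment, a nuclear body marking cancer cells; inconclusive = readout between -30 and a set limit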;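 also: plate controls were DMSO wells for no effect and camptothecin positive control wells for full effect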
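Read-out is percentage of cells bearing a perinucleolar compartment, from automated 20x imaging of fixed, Hoechst-stained PC3M PTB-GFP cells. Cells were seeded 4 h, then exposed 16 h to compound (23 nl of library stock) in duplicate plates.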
HPGD inh – blocks human HPGD enzyme activity; 150,000 tested, 4.3% active; P15428; Potency, µM, for inactives: top-dose activity change, negative = inhibition, usual class: inhibitors; purified HPGD, NADH fluorescence kinetic, PGE2 substrate; also: potency is read from the fitted curve at half-maximal effect
Target sequence (P15428 whole entry, looked up): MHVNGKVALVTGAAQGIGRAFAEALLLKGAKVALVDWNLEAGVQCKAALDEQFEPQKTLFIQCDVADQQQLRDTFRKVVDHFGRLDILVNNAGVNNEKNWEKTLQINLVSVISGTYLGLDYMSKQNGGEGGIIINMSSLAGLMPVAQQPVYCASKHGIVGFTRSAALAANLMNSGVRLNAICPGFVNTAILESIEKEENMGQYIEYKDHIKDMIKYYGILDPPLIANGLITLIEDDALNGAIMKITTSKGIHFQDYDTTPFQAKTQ
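NADH formation kinetics: reaction with 30 uM PGE2 and 1 mM NAD+ (final), 20 nM enzyme, Tris-HCl pH 8 with Tween 20, after 15 min compound preincubation at room temperature. Fluorescence change, last versus first of five reads.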
* marks the source's active call; other numbers are inactive results; u = inconclusive; x = no result shown; [ ] = another dose, or the depositor's remark. Unless noted, calls follow the shape of the dose curve; as a rule, active = well fitted inhibition curve with a large enough effect (not every such curve was filed as active); inconclusive = small, poorly fitted or top-dose-only effect, or another doubt; inactive = no such curve, though single readings can be large or run the other way. Unless noted, % is scaled to controls: 0 for no effect and ±100 for the full control effect.

SMILES | ALDH1A1 inh | Luc counter | LMNA splice mod | PNC assembly inh | HPGD inh
COc1cccc(C(=O)CC2c3c(c(Br)c4c(c3OC)OCO4)CCN2C)c1 (centres undefined) | 7.94µM* | -1.4% | x | x | u
O=C(CSCc1ccco1)NC1CCCC1 | u | -8.8% | 2.8% | u | 28.2µM*
C=CCOc1ccccc1/C=N/O | 4.5% | 3.3% | 6.7% | 8.7 | 15.8µM*
COc1ccc(NC(=O)Cc2ccc(C)cc2)c([N+](=O)[O-])c1 | -5.6% | -0.2% | u | 19.7 | -2.6%
COc1ccc(/C=C/C(O)=C(\C#N)c2nnc(N3CCOCC3)n2-c2ccccc2)cc1OC | 12.6µM* | 3.2% | x | x | x
CC(C)NC(C(=O)Nc1cc(Cl)cc(Cl)c1)c1ccccc1 (centres undefined) | 11.2µM* | -3.8% | -5.2% | 5.1 | -17.2%
NNC(=O)CN1CCCc2ccccc21 | 6.31µM* | -1.6% | -10.3%[46 µM] | x | x
S=C(Nc1ccc(Nc2ccccc2)cc1)N1CCN(c2ncccn2)CC1 | 12.6µM* | 3.8% | x | x | x
CCOc1ccc(NC(=O)c2ccc(NCC(=O)N3CCCCCC3)cc2)cc1 | 6.31µM* | -7.2% | 15.7%[46 µM] | x | x
Cc1ccc(Cn2cccc2/C=N/NC(=S)Nc2ccc(C)cc2)cc1 | -0.5% | 0.7% | 0.5%[46 µM] | x | x
O=C(CSc1nnnn1C1CCCCC1)NNC(=O)c1ccco1 | 4.74µM* | 2.8% | x | x | x
O=C(NC(=S)Nc1cnc2ccccc2c1)c1ccccc1 | u | -11.0% | u | x | x
CN1CCC(=NNC(=O)CSCc2ccccc2)CC1 | 25.1µM* | -4.5% | 5.4% | 4.7 | -4.3%
Cc1sccc1C1C(C#N)=C(N)SC(N)=C1C#N | 10µM* | -1.6% | 12.3% | 18.6 | -15.6%
COCCn1c(C)cc(O)c(C(c2ccccc2Cl)N2CCN(c3ccccc3)CC2)c1=O (centres undefined) | x | x | -1.5%[46 µM] | x | x
COc1cc(C)ccc1OCCSc1nnc(-c2ccc(C)cc2)o1 | x | x | 15.2%[46 µM] | x | x
CCOc1ccc(NC(=S)NNC(=O)c2cc(Br)ccc2Cl)cc1 | 12.6µM* | 0.0% | x | x | x
O=C(c1ccco1)N1CCN(C(=O)C2CCCO2)CC1 (centres undefined) | 1.0% | 7.9% | -1.1% | -100.0* | -8.6%
O=C(N/N=C/c1c(O)ccc2ccccc12)c1cccc(C(F)(F)F)c1 | -14.1% | 4.0% | u | -93.0* | u
ClC(=Nc1cccc2ccccc12)N(c1ccccc1)c1ccccc1 | 5.6%[13.5 µM] | 0.1%[7.66 µM] | x | x | -26.1%
CCOC(=O)C1=C(C)NC(=O)NC1c1ccc(-c2ccccc2F)o1 (centres undefined) | 20µM* | -0.2% | u | u | 5.6%
COC(=O)C1=C2N(Cc3ccccc3)C(C)=C(C(=O)OC)C(c3ccccc3)N2C(=O)[C@](O)(C(=O)OC)C1 (some centres undefined) | 18.4%[13.5 µM] | x | x | x | x
O=C(/C=C/c1ccco1)Nc1cc(Cl)ccc1C(=O)O | u | -1.3% | -21.3% | 21.5 | 31.6µM*
Nc1nc2ccc(S(=O)(=O)N3CCCCC3)cc2s1 | 6.31µM* | -1.2% | -14.3% | -12.6 | 14.1µM*
COc1cccc(-c2nnc3sc(C4CCCCC4)nn23)c1 | u | 2.9% | -9.3% | 21.7 | -27.9%
SMILES | ALDH1A1 inh | Luc counter | LMNA splice mod | PNC assembly inh | HPGD inh
O=C(O)c1cc(Cl)cc(Cl)c1 | -9.2% | x | x | x | -4.3%
CCOc1ccc(Nc2ncnc3c2c(-c2ccccc2)cn3-c2cccc(C)c2)cc1 | x | x | 5.2%[46 µM] | x | x
Cc1cc2c(nc1C)CCCN2CC(O)CN1CCCc2nc(C)c(C)cc21 | 10.7%[13.5 µM] | x | x | x | x
Cc1cc2cc(CNC(=O)c3ccc(S(=O)(=O)N4CCOCC4)cc3)ccc2n1C | 25.1µM* | 0.3% | -6.6% | 21.5 | -12.8%
COc1ccc(CC(=O)Nc2cc(C)on2)cc1OC | 1.6% | 16.9% | -10.5% | u | -6.0%
CCOCCc1nn2c(=O)cc(COC(=O)CNC(=O)c3cccc(C)c3)nc2s1 | x | x | -1.1%[46 µM] | x | x
O=C(CCC(=O)Nc1ccc(F)cc1)N/N=C/c1c[nH]c2ccccc12 | 6.4% | -3.2% | 0.8%[46 µM] | x | x
COc1ccc(-n2nc(C(=O)NCC(=O)NCC3CCCO3)c3ccccc3c2=O)c(OC)c1 (centres undefined) | 12.6µM* | x | 2.4% | u | x
Cn1cc(SCC(=O)Nc2nc3ccccc3s2)c2ccccc21 | -15.2% | 1.5% | u | -88.5* | -10.3%
